# How the values were obtained:
# [1] = biological target: Tyrosine-protein kinase CSK (Homo sapiens) (UniProt P41240); conditions: at 1 µM;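 further: each value is an averaged inhibition reading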
# [2] = biological target: T1, Discoidin domain-containing receptor 2 (Homo sapiens) (UniProt Q16832); conditions: at 0.1 µM
# T1 sequence (whole entry): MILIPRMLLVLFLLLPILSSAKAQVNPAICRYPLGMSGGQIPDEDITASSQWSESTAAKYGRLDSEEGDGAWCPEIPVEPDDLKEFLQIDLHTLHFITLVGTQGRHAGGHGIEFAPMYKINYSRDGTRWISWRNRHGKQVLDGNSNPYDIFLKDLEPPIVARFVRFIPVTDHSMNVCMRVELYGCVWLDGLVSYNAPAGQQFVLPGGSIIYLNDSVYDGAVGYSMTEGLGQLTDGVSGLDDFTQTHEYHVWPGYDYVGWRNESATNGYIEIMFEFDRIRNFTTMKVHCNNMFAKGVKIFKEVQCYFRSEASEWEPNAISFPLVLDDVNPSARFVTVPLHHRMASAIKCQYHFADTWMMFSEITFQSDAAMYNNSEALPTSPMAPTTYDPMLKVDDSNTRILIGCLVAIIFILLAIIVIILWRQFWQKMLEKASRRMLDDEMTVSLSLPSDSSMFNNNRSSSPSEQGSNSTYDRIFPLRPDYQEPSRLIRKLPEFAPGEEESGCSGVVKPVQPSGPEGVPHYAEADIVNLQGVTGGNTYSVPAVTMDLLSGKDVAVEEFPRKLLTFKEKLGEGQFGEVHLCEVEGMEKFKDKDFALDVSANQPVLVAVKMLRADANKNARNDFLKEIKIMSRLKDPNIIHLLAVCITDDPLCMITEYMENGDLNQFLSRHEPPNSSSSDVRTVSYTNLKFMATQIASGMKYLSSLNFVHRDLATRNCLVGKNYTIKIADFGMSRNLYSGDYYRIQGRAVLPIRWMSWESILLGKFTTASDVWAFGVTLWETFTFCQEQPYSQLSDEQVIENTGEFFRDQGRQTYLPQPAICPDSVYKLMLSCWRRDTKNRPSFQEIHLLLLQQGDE
# [3] = biological target: T1, Discoidin domain-containing receptor 2 (Homo sapiens); conditions: at 1 µM
# [4] = biological target: Epidermal growth factor receptor (Homo sapiens) (UniProt P00533); conditions: at 0.1 µM
# [5] = biological target: Epidermal growth factor receptor (Homo sapiens) (UniProt P00533); conditions: at 1 µM
# [6] = test system: Epidermal growth factor receptor (Homo sapiens), P00533 [L858R]; conditions: at 0.1 µM
# [7] = test system: Epidermal growth factor receptor (Homo sapiens), P00533 [L858R]; conditions: at 1 µM
# [8] = test system: Epidermal growth factor receptor (Homo sapiens), P00533 [L861Q]; conditions: at 0.1 µM
# [9] = test system: Epidermal growth factor receptor (Homo sapiens), P00533 [L861Q]; conditions: at 1 µM
# [10] = test system: Epidermal growth factor receptor (Homo sapiens), P00533 [T790M]; conditions: at 0.1 µM
# [11] = test system: Epidermal growth factor receptor (Homo sapiens), P00533 [T790M]; conditions: at 1 µM
# [12] = test system: Epidermal growth factor receptor (Homo sapiens), P00533 [L858R,T790M]; conditions: at 0.1 µM
# [13] = test system: Epidermal growth factor receptor (Homo sapiens), P00533 [L858R,T790M]; conditions: at 1 µM
# [14] = biological target: Ephrin type-A receptor 2 (Homo sapiens) (UniProt P29317); conditions: at 0.1 µM
# [15] = biological target: Ephrin type-A receptor 2 (Homo sapiens) (UniProt P29317); conditions: at 1 µM
# [16] = biological target: T2, Ephrin type-A receptor 3 (Homo sapiens) (UniProt P29320); conditions: at 0.1 µM
# T2 sequence (whole entry): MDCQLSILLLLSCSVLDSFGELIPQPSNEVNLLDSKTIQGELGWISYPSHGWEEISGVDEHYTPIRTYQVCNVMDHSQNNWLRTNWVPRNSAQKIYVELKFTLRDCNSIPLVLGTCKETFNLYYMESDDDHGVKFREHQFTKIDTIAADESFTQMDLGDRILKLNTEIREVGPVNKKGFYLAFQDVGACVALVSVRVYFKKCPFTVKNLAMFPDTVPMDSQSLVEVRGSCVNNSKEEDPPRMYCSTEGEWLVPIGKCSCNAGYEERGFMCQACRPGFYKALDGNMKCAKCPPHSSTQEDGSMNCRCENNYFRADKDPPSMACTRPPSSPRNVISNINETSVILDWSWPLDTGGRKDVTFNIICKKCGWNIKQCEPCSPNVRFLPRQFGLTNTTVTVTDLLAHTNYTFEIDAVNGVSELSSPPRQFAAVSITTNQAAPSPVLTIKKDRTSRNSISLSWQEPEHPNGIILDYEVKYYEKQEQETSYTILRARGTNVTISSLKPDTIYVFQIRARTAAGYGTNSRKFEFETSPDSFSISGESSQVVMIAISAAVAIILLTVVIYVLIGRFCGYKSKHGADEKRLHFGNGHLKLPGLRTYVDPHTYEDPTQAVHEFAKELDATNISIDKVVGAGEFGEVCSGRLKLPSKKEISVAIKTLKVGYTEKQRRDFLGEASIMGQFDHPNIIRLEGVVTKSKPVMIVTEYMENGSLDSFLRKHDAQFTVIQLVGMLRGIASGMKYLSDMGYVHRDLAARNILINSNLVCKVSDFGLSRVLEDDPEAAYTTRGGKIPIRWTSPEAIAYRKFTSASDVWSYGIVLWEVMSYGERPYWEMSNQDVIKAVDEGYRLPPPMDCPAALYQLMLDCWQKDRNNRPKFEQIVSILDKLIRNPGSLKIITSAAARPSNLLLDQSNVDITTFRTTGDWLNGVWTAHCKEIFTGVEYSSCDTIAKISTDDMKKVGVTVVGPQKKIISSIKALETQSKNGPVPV
# [17] = biological target: T2, Ephrin type-A receptor 3 (Homo sapiens); conditions: at 1 µM
# [18] = biological target: Ephrin type-A receptor 4 (Homo sapiens) (UniProt P54764); conditions: at 0.1 µM
# [19] = biological target: Ephrin type-A receptor 4 (Homo sapiens) (UniProt P54764); conditions: at 1 µM
# [20] = biological target: T3, Ephrin type-B receptor 2 (Homo sapiens) (UniProt P29323); conditions: at 0.1 µM;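 further: reported as mean inhibition of EPHB2, from the GSK PKIS dataset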
# T3 sequence (whole entry): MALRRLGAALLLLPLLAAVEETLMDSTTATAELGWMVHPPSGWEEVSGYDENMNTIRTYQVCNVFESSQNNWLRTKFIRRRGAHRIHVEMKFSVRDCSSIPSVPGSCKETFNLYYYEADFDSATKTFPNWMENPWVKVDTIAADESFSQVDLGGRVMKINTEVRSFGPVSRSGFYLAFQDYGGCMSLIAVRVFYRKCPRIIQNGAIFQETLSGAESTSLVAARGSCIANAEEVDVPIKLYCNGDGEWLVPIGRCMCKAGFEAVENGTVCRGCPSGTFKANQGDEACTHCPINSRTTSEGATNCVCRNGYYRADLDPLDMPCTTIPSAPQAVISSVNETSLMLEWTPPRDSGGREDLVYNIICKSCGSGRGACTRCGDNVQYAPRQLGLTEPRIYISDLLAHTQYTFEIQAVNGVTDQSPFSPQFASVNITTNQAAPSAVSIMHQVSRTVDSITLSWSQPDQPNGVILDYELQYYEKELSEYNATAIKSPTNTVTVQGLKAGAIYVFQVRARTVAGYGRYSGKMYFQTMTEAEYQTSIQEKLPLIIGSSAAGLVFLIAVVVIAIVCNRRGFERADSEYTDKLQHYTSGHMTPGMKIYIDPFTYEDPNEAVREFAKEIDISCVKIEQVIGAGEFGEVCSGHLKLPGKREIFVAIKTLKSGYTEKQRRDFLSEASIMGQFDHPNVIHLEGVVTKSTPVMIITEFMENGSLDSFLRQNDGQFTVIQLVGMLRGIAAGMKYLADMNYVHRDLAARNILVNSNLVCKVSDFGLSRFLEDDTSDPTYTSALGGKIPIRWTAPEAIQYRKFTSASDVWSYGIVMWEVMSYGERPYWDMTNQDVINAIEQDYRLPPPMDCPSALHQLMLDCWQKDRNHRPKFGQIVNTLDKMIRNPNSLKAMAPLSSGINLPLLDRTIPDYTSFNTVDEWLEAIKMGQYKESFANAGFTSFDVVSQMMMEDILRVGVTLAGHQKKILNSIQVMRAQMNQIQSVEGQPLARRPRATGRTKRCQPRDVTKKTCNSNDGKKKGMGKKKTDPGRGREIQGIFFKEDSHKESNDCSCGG
# Ephrin type-A receptor 2 (Homo sapiens), sequence (P29317 whole entry): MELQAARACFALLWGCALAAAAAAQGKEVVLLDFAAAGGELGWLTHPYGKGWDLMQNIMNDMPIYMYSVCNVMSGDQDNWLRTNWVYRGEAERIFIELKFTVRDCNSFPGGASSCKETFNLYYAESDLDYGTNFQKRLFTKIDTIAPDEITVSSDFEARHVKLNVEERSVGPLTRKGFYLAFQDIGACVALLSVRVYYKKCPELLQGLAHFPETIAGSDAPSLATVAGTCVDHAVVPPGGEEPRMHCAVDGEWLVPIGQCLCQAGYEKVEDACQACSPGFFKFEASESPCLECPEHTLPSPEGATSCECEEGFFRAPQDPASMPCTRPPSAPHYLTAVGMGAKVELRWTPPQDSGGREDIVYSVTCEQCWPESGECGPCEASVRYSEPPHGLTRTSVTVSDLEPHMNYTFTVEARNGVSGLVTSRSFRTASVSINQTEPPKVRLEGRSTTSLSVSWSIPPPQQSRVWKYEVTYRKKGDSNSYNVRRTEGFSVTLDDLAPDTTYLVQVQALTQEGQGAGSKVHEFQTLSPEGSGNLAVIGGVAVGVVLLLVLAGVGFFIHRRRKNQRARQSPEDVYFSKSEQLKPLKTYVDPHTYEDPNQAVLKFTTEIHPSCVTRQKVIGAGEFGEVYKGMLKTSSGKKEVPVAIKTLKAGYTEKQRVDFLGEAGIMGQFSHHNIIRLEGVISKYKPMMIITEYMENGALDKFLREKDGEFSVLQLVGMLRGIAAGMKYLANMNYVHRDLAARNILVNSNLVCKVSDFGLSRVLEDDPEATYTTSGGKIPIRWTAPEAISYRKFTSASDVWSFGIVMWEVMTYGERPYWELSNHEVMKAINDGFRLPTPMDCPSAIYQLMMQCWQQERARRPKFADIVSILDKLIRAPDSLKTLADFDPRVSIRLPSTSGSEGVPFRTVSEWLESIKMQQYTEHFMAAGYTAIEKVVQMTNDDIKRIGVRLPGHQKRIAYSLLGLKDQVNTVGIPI
# Epidermal growth factor receptor (Homo sapiens), sequence (P00533 whole entry): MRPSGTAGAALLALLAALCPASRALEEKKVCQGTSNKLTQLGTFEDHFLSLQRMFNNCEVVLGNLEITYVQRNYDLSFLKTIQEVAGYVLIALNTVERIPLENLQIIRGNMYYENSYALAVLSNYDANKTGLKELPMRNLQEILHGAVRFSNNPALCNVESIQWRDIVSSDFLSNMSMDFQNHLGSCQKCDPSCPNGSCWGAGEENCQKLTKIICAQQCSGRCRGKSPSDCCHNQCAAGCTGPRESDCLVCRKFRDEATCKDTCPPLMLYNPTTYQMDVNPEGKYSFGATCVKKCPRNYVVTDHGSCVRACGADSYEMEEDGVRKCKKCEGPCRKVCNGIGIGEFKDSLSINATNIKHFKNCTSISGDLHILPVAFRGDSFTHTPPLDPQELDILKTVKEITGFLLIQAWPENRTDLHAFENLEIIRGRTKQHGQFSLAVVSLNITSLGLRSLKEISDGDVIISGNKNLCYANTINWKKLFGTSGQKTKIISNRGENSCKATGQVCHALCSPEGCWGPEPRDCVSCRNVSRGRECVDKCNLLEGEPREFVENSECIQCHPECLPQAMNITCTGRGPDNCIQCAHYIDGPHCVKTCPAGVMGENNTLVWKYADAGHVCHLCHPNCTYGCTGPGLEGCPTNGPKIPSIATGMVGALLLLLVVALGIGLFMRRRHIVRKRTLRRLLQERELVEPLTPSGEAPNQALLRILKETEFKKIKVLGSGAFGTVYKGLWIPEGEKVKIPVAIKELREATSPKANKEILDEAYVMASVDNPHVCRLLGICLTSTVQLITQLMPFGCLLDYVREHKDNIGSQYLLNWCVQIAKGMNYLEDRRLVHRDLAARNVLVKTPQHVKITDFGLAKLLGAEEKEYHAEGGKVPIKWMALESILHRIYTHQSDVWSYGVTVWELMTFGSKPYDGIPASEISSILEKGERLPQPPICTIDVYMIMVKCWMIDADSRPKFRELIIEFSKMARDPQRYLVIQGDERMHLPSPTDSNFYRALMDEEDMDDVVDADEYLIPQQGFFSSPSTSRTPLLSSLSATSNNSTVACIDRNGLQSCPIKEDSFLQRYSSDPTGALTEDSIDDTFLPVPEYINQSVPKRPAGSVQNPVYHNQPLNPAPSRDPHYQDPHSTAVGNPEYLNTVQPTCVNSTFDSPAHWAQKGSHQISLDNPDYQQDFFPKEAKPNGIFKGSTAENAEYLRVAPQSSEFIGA
# Epidermal growth factor receptor (Homo sapiens), P00533 [L861Q], sequence (P00533 whole entry L861Q): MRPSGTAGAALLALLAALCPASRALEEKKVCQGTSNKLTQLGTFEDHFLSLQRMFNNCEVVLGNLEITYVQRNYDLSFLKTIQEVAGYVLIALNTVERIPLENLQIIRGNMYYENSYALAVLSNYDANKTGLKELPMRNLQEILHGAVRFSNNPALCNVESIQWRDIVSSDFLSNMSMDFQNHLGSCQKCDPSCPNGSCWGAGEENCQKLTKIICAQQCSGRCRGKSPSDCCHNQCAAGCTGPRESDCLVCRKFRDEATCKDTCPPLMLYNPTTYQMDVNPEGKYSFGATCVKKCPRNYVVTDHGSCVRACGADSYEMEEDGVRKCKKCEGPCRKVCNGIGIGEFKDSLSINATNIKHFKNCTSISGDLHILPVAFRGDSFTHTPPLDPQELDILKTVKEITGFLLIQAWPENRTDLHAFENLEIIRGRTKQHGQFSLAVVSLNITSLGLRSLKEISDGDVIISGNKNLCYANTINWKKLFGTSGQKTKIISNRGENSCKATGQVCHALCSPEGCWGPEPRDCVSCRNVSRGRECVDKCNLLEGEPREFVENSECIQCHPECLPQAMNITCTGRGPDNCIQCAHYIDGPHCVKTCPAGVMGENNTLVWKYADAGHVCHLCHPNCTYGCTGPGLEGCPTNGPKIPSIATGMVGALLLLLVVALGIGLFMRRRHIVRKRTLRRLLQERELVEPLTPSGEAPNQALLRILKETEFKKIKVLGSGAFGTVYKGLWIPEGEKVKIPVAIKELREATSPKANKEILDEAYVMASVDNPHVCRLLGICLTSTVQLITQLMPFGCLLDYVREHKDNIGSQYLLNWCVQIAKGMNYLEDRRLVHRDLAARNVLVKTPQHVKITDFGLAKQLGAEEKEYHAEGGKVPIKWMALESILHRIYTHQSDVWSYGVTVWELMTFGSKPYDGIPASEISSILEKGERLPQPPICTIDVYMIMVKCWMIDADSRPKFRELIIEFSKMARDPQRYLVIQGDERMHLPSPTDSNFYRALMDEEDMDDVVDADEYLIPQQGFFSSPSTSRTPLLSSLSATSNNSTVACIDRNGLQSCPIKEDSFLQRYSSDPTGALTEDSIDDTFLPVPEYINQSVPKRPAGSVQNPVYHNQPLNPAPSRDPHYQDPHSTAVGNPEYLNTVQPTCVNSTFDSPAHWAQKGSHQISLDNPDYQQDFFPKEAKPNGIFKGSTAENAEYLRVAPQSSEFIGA
# Tyrosine-protein kinase CSK (Homo sapiens), sequence (P41240 2-450 limits assumed): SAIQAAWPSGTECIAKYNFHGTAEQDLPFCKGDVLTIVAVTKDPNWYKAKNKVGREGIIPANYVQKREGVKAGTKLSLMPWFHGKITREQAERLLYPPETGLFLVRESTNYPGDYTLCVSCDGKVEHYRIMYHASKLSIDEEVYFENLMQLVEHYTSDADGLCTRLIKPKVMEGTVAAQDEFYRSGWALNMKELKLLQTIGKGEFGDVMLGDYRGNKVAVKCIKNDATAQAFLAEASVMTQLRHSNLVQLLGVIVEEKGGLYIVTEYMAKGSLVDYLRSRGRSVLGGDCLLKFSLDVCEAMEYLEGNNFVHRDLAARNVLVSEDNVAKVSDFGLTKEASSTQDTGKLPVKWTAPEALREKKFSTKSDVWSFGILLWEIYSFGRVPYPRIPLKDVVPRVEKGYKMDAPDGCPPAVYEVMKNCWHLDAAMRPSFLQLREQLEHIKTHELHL
# Epidermal growth factor receptor (Homo sapiens), P00533 [T790M], sequence (P00533 whole entry T790M): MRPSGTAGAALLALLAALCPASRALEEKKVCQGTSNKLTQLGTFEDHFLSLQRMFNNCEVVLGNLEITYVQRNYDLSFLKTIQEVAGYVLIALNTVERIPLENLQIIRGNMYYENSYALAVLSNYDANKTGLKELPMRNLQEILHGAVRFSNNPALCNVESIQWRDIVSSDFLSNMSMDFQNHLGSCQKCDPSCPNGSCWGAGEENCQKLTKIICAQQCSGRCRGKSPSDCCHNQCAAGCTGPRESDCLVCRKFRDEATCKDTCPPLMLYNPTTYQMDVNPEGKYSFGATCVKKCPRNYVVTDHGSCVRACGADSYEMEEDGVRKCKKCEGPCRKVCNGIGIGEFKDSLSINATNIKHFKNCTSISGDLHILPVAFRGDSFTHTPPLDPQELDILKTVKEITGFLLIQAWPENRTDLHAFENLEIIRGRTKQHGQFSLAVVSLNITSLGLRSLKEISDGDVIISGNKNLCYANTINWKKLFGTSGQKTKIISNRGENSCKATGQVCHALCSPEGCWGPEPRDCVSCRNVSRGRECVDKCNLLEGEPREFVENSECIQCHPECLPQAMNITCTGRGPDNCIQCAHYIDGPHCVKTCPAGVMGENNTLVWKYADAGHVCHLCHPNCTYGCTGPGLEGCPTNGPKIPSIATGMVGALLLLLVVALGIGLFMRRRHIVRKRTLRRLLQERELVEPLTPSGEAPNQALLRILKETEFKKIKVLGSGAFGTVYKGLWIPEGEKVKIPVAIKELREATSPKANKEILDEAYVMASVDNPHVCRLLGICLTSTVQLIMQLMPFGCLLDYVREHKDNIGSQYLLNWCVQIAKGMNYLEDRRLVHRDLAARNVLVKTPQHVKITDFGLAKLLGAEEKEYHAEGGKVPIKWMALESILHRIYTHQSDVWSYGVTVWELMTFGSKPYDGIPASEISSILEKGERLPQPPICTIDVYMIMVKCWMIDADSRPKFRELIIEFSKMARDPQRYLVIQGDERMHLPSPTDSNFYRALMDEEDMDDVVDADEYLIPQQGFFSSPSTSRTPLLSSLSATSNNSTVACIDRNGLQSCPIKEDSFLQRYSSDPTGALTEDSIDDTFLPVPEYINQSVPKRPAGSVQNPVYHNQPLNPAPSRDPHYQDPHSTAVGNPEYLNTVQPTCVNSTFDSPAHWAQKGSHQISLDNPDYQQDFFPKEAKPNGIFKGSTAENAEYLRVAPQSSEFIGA
SMILES,inhibition [1],inhibition [2],inhibition [3],inhibition [4],inhibition [5],inhibition [6],inhibition [7],inhibition [8],inhibition [9],inhibition [10],inhibition [11],inhibition [12],inhibition [13],inhibition [14],inhibition [15],inhibition [16],inhibition [17],inhibition [18],inhibition [19],inhibition [20]
COC(=O)Nc1nc2cc(Oc3cccc(NC(=O)Nc4cc(C(F)(F)F)ccc4F)c3)ccc2[nH]1,2.36%,13.2%,68.6%,0.87%,1.45%,-1.54%,1.41%,-1.86%,-4.32%,-1.19%,-1.93%,-3.25%,3.44%,-2.35%,3.83%,0.48%,2.56%,1.63%,14.2%,-0.54%
O=C1NC(=O)C(c2ccc(Cl)cc2)=C1Nc1ccc(Cl)c(C(=O)O)c1,-4.62%,0.03%,2.46%,1.07%,6.73%,-2.2%,6.41%,0.32%,1.03%,-0.88%,-1.21%,-0.4%,-1.38%,-2%,-1.26%,-3.17%,-3.69%,-6.1%,-6.97%,-0.68%
CCN1CCC(CC(=O)Nc2n[nH]c3nc(-c4cccs4)c(Br)cc23)CC1,-4.84%,-0.58%,0.03%,1.1%,3.65%,0.06%,3.28%,-0.27%,1.14%,-1.65%,-1.12%,0.09%,-0.41%,-3.7%,-1.54%,-7.71%,-2.29%,-7.32%,-3.58%,-2.13%
CN(C)c1cc2c(Nc3ccc4nc(Cc5ccccc5)[nH]c4c3)ncnc2cn1,55.3%,3.16%,7.23%,66.6%,77.6%,16.1%,48.1%,27.3%,40.3%,3.48%,6.78%,3.54%,7%,2.13%,2.37%,7.81%,5.67%,11.6%,15.2%,9.32%
CS(=O)(=O)Nc1ccc(N/C=C2\C(=O)Nc3ccccc32)cc1,-6.43%,0.64%,0.83%,0.27%,1.45%,-0.02%,-5.94%,0.35%,-1.41%,-1.68%,-1.95%,0.26%,-4.58%,-2.34%,-1.5%,-5.95%,-4.36%,-6.81%,-2.53%,-6.42%
Nc1nc(-c2ccccn2)c(-c2ccc3ncccc3n2)s1,4.7%,3.14%,-1.29%,1.32%,1.23%,3.43%,2.31%,1.79%,4.31%,1.91%,1.67%,2.24%,1.13%,0.85%,0.89%,2.58%,3.28%,7.9%,8.8%,5.32%
COc1ccc(-c2ccncc2)cc1C(N)=O,2.12%,2.19%,2.53%,4.47%,4.86%,5.16%,4.73%,4.48%,6.9%,0.43%,2.61%,3.26%,3.22%,0.83%,0.98%,2.75%,4.65%,6.67%,8.05%,5.39%

# Source: ChEMBL document CHEMBL1961873, “Compounds: GSK PKIS; Assays: Nanosyn kinase panel” (2012)
